High-throughput results as filed in PubChem BioAssay.
The list is not random: actives were taken first. Their share in the collection is about 8.1%.
KB-V1 cytotox: kills drug-selected multidrug resistant KB-V1 cells; KB-V1 MDR cells viability, CellTiter-Glo, 72 h; Potency, µM (series often up to 46.1 µM), usual class: cytotoxic; actives 3.4% (n = 400,000); also: % is scaled to controls: 0 for no effect and ±100 for the full control effect; nearly all actives have a fitted effect of over 60% in size
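KB-V1, DMEM (no phenol red) + 10% FBS; cpd pin-transferred, titration series; 72 h, 37 degrees C; CellTiter-Glo, luminescence. Data normalized, curve-fit.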
KB-3-1 cytotox: kills parental KB-3-1 adenocarcinoma cells; actives 1.4% (n = 400,000); KB-3-1 viability, CellTiter-Glo ATP luminescence, 72 h; AID 1347075; Potency, µM (highest dose often 46.1 µM), most hits filed as cytotoxic; also: % is scaled to controls: 0 for no effect and ±100 for the full control effect; nearly all actives have a fitted effect of over 60% in size
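Cells are dispensed, compounds pinned in, plates held at 37 °C for 72 h, then CellTiter-Glo is added and luminescence read after 10 minutes. Cell line: parental KB-3-1 in phenol-red-free DMEM, 10% FBS.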
MCF10A rerep: induces DNA re-replication in MCF 10a normal breast cells | Potency, µM (titrated, usually from 46.1 µM), for inactives: top-dose activity, positive = re-replication, hits mostly activators | actives 2.9% (n = 350,000) | MCF 10A DNA re-replication, Hoechst nuclear intensity, 48 h; also: % of control where 0% means no effect; nearly all actives have a fitted effect of over 50% in size
SW480 rerep: induces DNA re-replication in SW480 colon adenocarcinoma cells; Potency, µM (highest dose often 46.1 µM), for the others: at the highest dose re-replication activation, hits mostly activators; SW480 DNA re-replication, Hoechst DNA content imaging, 48 h; actives 1.8% (n = 340,000); AID 624297; also: % of control where 0% means no effect; nearly all actives have a fitted effect of over 55% in size
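SW480 cells exposed to compounds for 48 hr at 37 C, 5% CO2, then Hoechst-stained 40 min. Nuclear DNA content imaged by fluorescence scanning (405 nm excitation, 500-530 nm emission); re-replication scored as increased high-intensity nuclei.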
ELG1 DNA repair: ELG1-dependent DNA repair inhibition; HEK293T ELG1-luciferase reporter, luminescence, 16 h; DNA damage induced by 5-fluorouridine; Potency, µM (doses to about 46.1 µM), inactives show top-dose activity change, negative = inhibition, actives largely listed as inhibitors; actives 2.3% (n = 330,000); also: % is scaled to controls: 0 for no effect and ±100 for the full control effect; nearly all actives have a fitted effect of over 55% in size
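HEK293T cells expressing luciferase-tagged ELG1 (2,000/well) received 5-Fluorouridine plus compound or DMSO for 16 hr at 37 °C. Luciferase was read by ONE-Glo luminescence after 30 min at room temperature.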
* hit, by the source's call. Calls follow the shape of the dose curve; as a rule, active = well fitted curve in the direction sought with a large enough effect; inconclusive = small, poorly fitted or top-dose-only effect, or another doubt; inactive = no such curve, though single readings can be large; an effect the other way counts as inactive or inconclusive. Potency is read from the fitted curve at half-maximal effect.

Screening Cc1c(N=C2NN=C(c3c[nH]c4ccccc34)CS2)c(=O)n(-c2ccccc2)n1C returned KB-V1 cytotox inactive, KB-3-1 cytotox inactive, MCF10A rerep 14.7%, SW480 rerep 15.7% and ELG1 DNA repair -3.4%.
Screening O=C(Nc1cccc(-c2cn3ccccc3n2)c1)c1cnccn1 returned KB-V1 cytotox inactive, KB-3-1 cytotox inactive, MCF10A rerep -2.9%, SW480 rerep -6.1% and ELG1 DNA repair inconclusive.
For CCOc1ccc(S(=O)(=O)N2CCOCC2)cc1NC(=O)CSCc1ccc(C)cc1 the results were KB-V1 cytotox inconclusive, KB-3-1 cytotox 18.4µM*, MCF10A rerep inconclusive, SW480 rerep inconclusive and ELG1 DNA repair -28.2%.
`CC(/C=C1\SC(=S)N(NC(=O)c2ccccc2C)C1=O)=C\c1ccccc1` gave KB-V1 cytotox inactive, KB-3-1 cytotox inactive, MCF10A rerep 10.3µM*, SW480 rerep -14.6% and ELG1 DNA repair 3.3%.
For O=C(NCC1(O)CCCCC1)C1CCC(=O)N(Cc2cccc(C(F)(F)F)c2)C1 (stereo not given) the results were MCF10A rerep 4.0%, SW480 rerep 4.5% and ELG1 DNA repair -2.7%.
For COc1ccc(/C=N/NC(=O)c2nc(-c3ccccc3)n(-c3ccccc3)n2)c(O)c1 the results were KB-V1 cytotox inactive, KB-3-1 cytotox inconclusive, MCF10A rerep 7.31µM*, SW480 rerep inconclusive and ELG1 DNA repair -15.6%.
Cc1c(C(=O)NC(C)c2ccccc2)c(-c2ccccc2)nn1-c1ccccc1 (stereo not given) was read as KB-V1 cytotox inactive, KB-3-1 cytotox inactive, MCF10A rerep -1.1%, SW480 rerep -2.6% and ELG1 DNA repair 14.4%.
COc1ccccc1NC(=O)N(C)C[C@H]1OCc2cnnn2CCCC(=O)N([C@H](C)CO)C[C@@H]1C was read as KB-V1 cytotox inactive and KB-3-1 cytotox inactive.
Cc1cccc(N(Cc2cc3cc(C)ccc3[nH]c2=O)C(=O)c2cccs2)c1 was read as KB-V1 cytotox inactive, KB-3-1 cytotox inactive, MCF10A rerep 10.3µM*, SW480 rerep -0.8% and ELG1 DNA repair inconclusive.
Screening CC(Sc1nnc2n1CCCCC2)C(=O)Nc1ccc(S(N)(=O)=O)cc1 (stereo not given) returned KB-V1 cytotox inactive, KB-3-1 cytotox inactive, MCF10A rerep 8.4%, SW480 rerep -0.9% and ELG1 DNA repair 13.0%.
For Cc1cc(S(=O)(=O)NCC(c2ccccc2)c2ccccc2)ccc1-n1cnnn1 the results were KB-V1 cytotox 18.4µM*, KB-3-1 cytotox inactive, MCF10A rerep 3.7%, SW480 rerep -7.6% and ELG1 DNA repair -6.5%.
For CCOc1ccc(Oc2ccc(S(=O)(=O)N3CCOCC3)cc2N)cc1 the results were KB-V1 cytotox inactive, KB-3-1 cytotox inactive, MCF10A rerep 12.8%, SW480 rerep -9.6% and ELG1 DNA repair 9.2µM*.
`CC(NC(=O)COC(=O)c1cn(-c2ccccc2)nc1-c1cccs1)c1ccccc1` (stereo not given) gave KB-V1 cytotox 20.6µM*, KB-3-1 cytotox inactive, MCF10A rerep inconclusive, SW480 rerep 6.4% and ELG1 DNA repair inconclusive.
Screening O=C(NCC(O)c1nc2ccccc2[nH]1)c1cc2ccccc2[nH]1 (stereo not given) returned KB-V1 cytotox inactive and KB-3-1 cytotox inactive.
CCCCCCC[C@@H](C/C=C/CCC(=O)N(C)C/C(=C/Cl)C/C(=C\C(=O)N1C[C@H](O)CC1=O)OC)OC was read as KB-V1 cytotox inactive, KB-3-1 cytotox inactive, MCF10A rerep inconclusive, SW480 rerep inconclusive and ELG1 DNA repair inconclusive.
`Cc1ccc(C2(C(=O)N3CCC(n4nc(-c5ccccc5)oc4=O)CC3)CC2)cc1` gave KB-V1 cytotox inactive, KB-3-1 cytotox inactive, MCF10A rerep 20.6µM*, SW480 rerep -27.3% and ELG1 DNA repair -6.8%.
Screening O=C(O)COc1ccccc1C=NNc1ccc([N+](=O)[O-])cc1S(=O)(=O)Nc1ccc(Cl)cc1 returned KB-V1 cytotox inactive, KB-3-1 cytotox inactive, MCF10A rerep 2.06µM*, SW480 rerep -2.6% and ELG1 DNA repair 5.1%.
Cc1ccc(NC(=O)c2ccc3c(c2)nnn3C)cc1 was read as KB-V1 cytotox inactive, KB-3-1 cytotox inactive, MCF10A rerep 11.0%, SW480 rerep -5.8% and ELG1 DNA repair inconclusive.
`N#C/C(=C\Nc1ccccc1O)c1nc2ccccc2o1` gave KB-V1 cytotox 20.6µM*, KB-3-1 cytotox inactive, MCF10A rerep inconclusive, SW480 rerep -0.6% and ELG1 DNA repair inconclusive.
